In all, about 59,000 sequences were measured (the read-out: median about -0.00055, lowest 2% from about -2 on). Many of the other results were omitted from the sample, so the lowest values are more common in it than they were.
assay: Identification of proteins required for the processing of the EWS-FLI1 nascent transcript; details: TC32 Ewing sarcoma NR0B1-luc vs CMV-luc (EWS-FLI1 target promoter against control promoter), 48 h; screened at 20 nM (by protocol);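 further: robust z of luciferase light less the median z of siRNAs with the same seed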
In short: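 Readout: OneGlo luminescence, 48 h post-transfection, TC32-NR0B1-luc vs TC32-CMV-luc in parallel. siRNA 20 nM final, RNAiMax lipid, 600 cells/well; z-score-MAD transformed, then seed-adjusted.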

Sequence	seed-corrected z-score
UUCUGGAUUAUAGUCAUCC against CWC22	0.478
UAAUUGAGGGAGCAAAGGC against FAM53A	-0.541
UAGGAAACCAAGCACAUCU against SH3BGRL	1.88
AUAGUAACGAUCAACUCCA against NDUFA1	0.512
UAUCUUGACCAAAUAAACC against MPC2	0.235
UAGGUAAGGACGGAAACGC against ZPBP2	0.591
AUAGGAGAUCGCAUCGCCC against CACFD1	-0.00387
UGCUUGAGCAGAAUGACCG against DIO2	-2.14
UCAUAGGUCACAAAGGUGC against KIF9	0.0712
UAGUGCACCACGCAGGUCU against FKBP1A	0.92
AUGUGGACAGCGUAGCUCC against FUT4	-0.421
ACUAGAAUCAAUAAGGAUG against TMEM243	-0.708
AUUUCCUUGAUUGUCAUCC against SERPINB7	-2.22
UGUAGCUGAAGAAUAUUCC against ZBTB24	-2.4
UAGGUAAAUAGCCUCGUGC against CEACAM19	0.0325
UCUUUGCUAAGCUCGGAGG against RAD51C	-2.07
UUUCUAGCUAAGGUCAAAC against SHOC2	-0.857
UUUCCGAAAAUUUAGUGGG against ATAD2	0.659
AAACUAAUGAAAUAGUGCC against GPR39	-0.0661
AGGGUUGACAUGGAACUGC against FITM1	0.313
UCUCAGGACUUAUAGCUGG against CEACAM3	0.106
UGUUGUUGUGACAAAAUCG against EIF5	0.296

Sequence	seed-corrected z-score
AAGCAUGUUGGUAACCUCG against PLA2G3	-2.04
AUAGGUACCAGGUAUGAGC against FOXM1	0.087
UUUGUAGCAAGGAAUACAG against OR7A5	-3.5
UGAUAACCCACAUUGAAGG against DEGS1	-0.494
UUCGUUCCAACAUAGGCUG against AGBL1	-2.49
UUUCUGAUCAGGUCCAUGA against SLC1A6	-0.114
UAAAAUAUCAAGCGAAUCA against LOC399886	0.0836
AUAGAUAUGUUCACAAGUG against UNC119B	0.327
UACCCGGAAAAGUAAAUCC against ROBO2	0.288
UCAGAGCGAUUUUCAGUAC against KCTD21	0.306
UUAAUGGUCCUGUAGUAAC against MTMR1	0.139
UAUCCUUCAGGCUAAGAUG against SGOL1	-2.83
UUCACUCUCAAACUGGUCC against CNOT3	-0.499
UUGAUGUACAGAUACCAGG against BTBD18	-2.42
UUCCCAUACCCUAUGGUCG against KCNK10	-0.13
UGUCCAUGAAAUUUCUCUG against ARL2BP	1.12
UCUCCGUCCACAUUUGUUG against NTRK1	0.0167
UGAGGUCCCAGAUUCUCAG against FBXW4	0.248
AAAUCCACAAUCCAGGGAG against SPATA31E2P	0.176
GAAGCUAUCCCAGCUCUCA against RPL21P131	0.152
UUACCAGAUAGGAUGAUCA against OR5P2	0.365
UGAGUCAAUGAUGCGCUUC against SFN	2.54

Sequence	seed-corrected z-score
UACUGGUCCACGGAGAUUU against CSPG4	0.0797
UUGAGUUUGUCACAGUUUC against SH3BP2	0.349
UGUAGGACAAGCGCUGCUG against DGCR6	-0.188
UCAAUAACCAUGAAGAUGC against FAM162A	0.76
AAAGCGUAGAAAAUAUCCC against DNAH5	-0.0906
UUUUGGUCGUCGUUCUUCU against COMP	-2.12
UCAAGUGUAUCAGUUUUCG against KSR2	0.704
UUCGUUCAGUGGGUUGUCC against SYNGR1	-0.497
UCAUUGAGAAUUCUCCGGG against NENF	2.29
UGUUGUAGGAAUAGCCUGG against PITX2	-2.28
UUGCUUAUUCUCUCUCACG against CAAP1	-3.02
UCUGGAAUUUGACUGCUCG against RPL24	-0.838
UUCUUCAUUCCUGCUAGGC against EEF1B2P5	-0.108
UUAAAGACUUCAUAAAAGC against SLC25A3	-0.603
UUCAUUAUGUGGAACAUAC against CYP19A1	-1.02
UCACGUUUCACCAAGAUGC against EIF4A3	-2.2
UCCAGUUGUAGUUCGGCAG against KISS1	-2.32
UUUCUUUUCGGCUCUAGGG against NKX2-5	-1.12
UGUAGUAUCUGAGUCAACC against CENPE	-2.96
UUUCCAAUAUUUGAAGGUG against IFNK	-0.532
UUCAGCACAGAGAAAUUCG against SHISA2	1.31
UUAUUGACACUUGUUCAAG against COX7A1	0.106

Sequence	seed-corrected z-score
UAACGAUACAUUUGCUUGG against SGIP1	0.118
UUGCAAUGCAUGGUGCACC against FAM136A	-1.35
UUAUUGUCAAGUUCUGAUG against EFCAB14	0.0178
UAGACUGUCACGUUGUAUG against SEZ6L	0.278
AUACUGGUUAGAAUCAGAC against EVI5	-0.0438
UACUCUGUUAGGAAGACCG against TECR	0.271
UAAGCUAUUUCCUCGGCUC against MTCH2	0.402
UCUAAUCCAAGUUCUACUG against AKAP5	-0.304
AUGAAGCUCAGUCAGGUCG against TMCC2	-2.16
UCGGUAUUCAAACCCUUCG against HIRA	0.423
UUGGGUCCGACAGUGAAGA against FAAP20	0.502
UUACUAGCUCCGGUGGCAC against KCNK4	-0.0516
AUCCUUCUUGAAGUCGGCG against OAF	2.26
AAAUCGACUACUGAGAACC against CUL9	0.396
UCGCUUGCAAAUAAUCUGC against ULK2	-0.141
ACUUUUUACCUCCUCAUUC against OR4E2	1.72
UGUCUUUGUAGGCAGCUGG against CLDN14	-2.18
AAUUCGAUUAGAGAGUGUC against SENP5	0.00396
AGCUGCUAAACUUUCAUCC against JAKMIP2	-2.59
UGAGCUCUGAGAAUUGAGG against POM121	0.483
UCUUAUCCAAGGGACCAGC against MED1	-0.541
UCUUCGAGUGAGUCAAUGC against C10orf12	-0.0711

Sequence	seed-corrected z-score
UCUUCGUAGAUGACAUUCC against ERO1A	0.442
UGCAUGACAAACAAAUUCC against GATAD1	0.136
AUAGUUCCCUCGAUGAGGC against CCS	0.322
UGUCGUUCAAGGGUCUUCC against IFNE	-0.372
AUCUCUGUAAGAUUGAUUC against ELMOD2	0.0598
UAGAAUAAAAUACCGAAUG against SNRPD1	-1.88
AGAGUUGUCAGAAGGGCGG against NCR2	-5.82
UACUGUUCCACUAGCUUCG against SF3A1	-1.91
UUUGCCUCUUUCCUCAACC against ZBTB16	-2.32
UCUUAGUUUCCAACGAUCC against SZT2	-0.791
AACUGUCAAUGGUUGAAGC against FCGR2A	-0.901
AUAAGAUACCUCUCUAUUC against NXPE1	-3.1
ACUGUUAUCAGGAAAGUCC against PLCB2	-0.539
UCCUUGUCGACAACGAGUG against GAPVD1	-3.68
UCGCUGAUGAGGAUCUUCC against KCNA10	-0.144
UCUUCGUCAUCGUUCAUUC against ZC3H4	-2.37
UUUAGAUCUAGAAUUACAC against SPESP1	-0.539
UACUAGGUACGAACCGUCC against PPTC7	-0.527
UUCGAACUAAGGCACGAGC against ABCB5	-0.392
AAUCUUGUUAUGCUCAUGG against ZBTB47	-0.317
UGAUCCAUGGGUUCGAUCC against ROCK2	-0.007
UAUCUUCAGAUCGCUGUAC against ANKFY1	0.715

Sequence	seed-corrected z-score
UGUGGUUCAACAAGAAGCU against CD177	-1.65
UCCGCAUGAACUCGUAGCU against PLEKHJ1	0.0613
UAUCUUCUCACUAACACUC against PEX12	0.599
UUGAUUUUCUCCUCCAUCC against JAKMIP1	-0.126
UCCGGUAAGACAUUCUCUG against EAPP	0.402
AAGGUUUUCCGAGUAACUC against LYZL6	1.38
AGAGUUCAAAUGUAUUGUC against KLHL21	-1.34
UUAUUGUUCUUUCGGAUCC against SELP	0.564
UUAAUGGGAAGUUCUGGUG against ALG8	-0.153
UUCUCGUUCUGUUAAGUUC against CCDC144B	0.479
UGUGCAUGCACAGAGAAGC against NFE4	-1.58
ACAGCUAUAAAGGUGAUCC against MTMR1	-2.56
ACCGUUAAAACAAGCUUCG against NBAS	0.0519
UACGAUGUCACCUAUAUUG against CSMD2	-0.00124
UCCAUGAGCGCAAUCAUGC against CAPN3	0.116
AUAUAGGAUCUUAUUGUGC against B4GAT1	-0.205
UCUACAUCAAUCAAAUAUC against DUSP11	1.23
UGGUUUUAGAGGAAUAGGG against SLC51A	-0.953
UUUGUUCAAGGUUAAUCCC against LRRC27	0.333
UAGUUGUCAGUGAAGACUG against VIP	-2.09
UCUGCGUUCUGAUUGGUGG against ANKRD55	-4.59
AAGUCUACAAGUGAUCUCU against ATP6V0E2-AS1	-2.23

From PubChem BioAssay AID1159506 (National Center for Advancing Translational Sciences (NCATS), 2015)
